A short description of assay [1]: small molecules captured by biotinylated probe aFSTL3 – biochemical, small-molecule microarray, fluorescence 635/667, stem cell growth factor project, primary screen (AID 1064).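 Note: measures binding of the biotinylated anti-FSTL3 antibody to printed compounds.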 As to conditions: higher = more signal.
Assay [2] can be described thus: binders from COS7 lysate, DM2A8 probe, primary screen, torsin A project, cell lysate, small-molecule microarray, fluorescence 635/667 (AID 1065). As to conditions: higher = more signal, COS7 lysate expressing mutant human TOR1A.
The nature of assay [3]: small molecules captured by biotinylated probe aFGF2 – biochemical, small-molecule microarray, fluorescence 635/667, stem cell growth factor project, primary screen (AID 1067).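 Note: measures binding of biotinylated aFGF2 protein to printed compounds on slides; z-score merges feature fluorescence and signal-to-noise across triplicate slides.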 Conditions: higher = more signal.
The nature of assay [4]: small molecules captured by biotinylated probe aFGF10 – biochemical, small-molecule microarray, fluorescence 635/667, stem cell growth factor project, primary screen (AID 1071).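 Note: score merges 667 nm spot intensity and signal to noise from triplicate slides.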 Conditions: higher = more signal.
Assay [5] concerns the target Neurogenic locus notch homolog protein 2 (Homo sapiens) (UniProt Q04721). The assay can be described thus: small molecules binding Notch2 protein – biochemical, small-molecule microarray, 635 nm fluorescence, stem cell growth factors, primary screen (AID 1073). As to conditions: higher = more signal.
The target in assay [6] is Pro-neuregulin-1, membrane-bound isoform (Homo sapiens) (UniProt Q02297). The assay can be described thus: small molecules binding neuregulin-1 protein – biochemical, small-molecule microarray, fluorescence 635/667, psychiatric disease protein project, primary screen (AID 1075).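 Note: score combines 667 nm spot fluorescence with signal to noise.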 As to conditions: NRG1 binding, 635 nm fluorescence, higher = more signal.
Assay [7] deals with Neuregulin-1 EGF-like domain. The assay can be described thus: small molecules binding NRG1 EGF domain – biochemical, small-molecule microarray, 635 nm fluorescence, primary screen (AID 1081).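 Note: binding of the protein to compounds printed on small-molecule microarray slides.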 Conditions: higher = more signal.
Assay [8] can be described thus: FRG1 expression reporter modulators in myotubes – cell-based, C2C12 myotubes, firefly/Renilla luciferase, luminescence, FRG1 inhibition for FSHD, primary screen (AID 1084). As to conditions: FRG1 promoter luciferase, higher = more signal, called active from +8 up or from −8 down.
Assay [9] is described as follows: small molecules captured by biotinylated probe aFST – biochemical, small-molecule microarray, fluorescence 635/667, stem cell growth factor project, primary screen (AID 1086).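 Note: score merges 667 nm fluorescence with signal-to-noise of each printed compound spot.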 As to conditions: higher = more signal.
Assay [10] in a line: binders of probe aHhip on microarray, primary screen, stem cell growth factor project, biochemical, small-molecule microarray, fluorescence 635/667 (AID 1087).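 Note: score merges spot fluorescence at 667nm with spot signal to noise ratio.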 As to conditions: higher = more signal.
In assay [11] the test system is PRMT1 (protein arginine N-methyltransferase 1). In words: small molecules binding arginine methyltransferase PRMT1 – biochemical, small-molecule microarray, 635 nm fluorescence, primary screen (AID 1088).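 Note: binding of Prmt1 protein to compounds spotted on small-molecule microarray slides.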 Conditions: higher = more signal.
Assay [12] can be described thus: growth effects on S. cerevisiae YJM789 – YJM789 clinical isolate, OD600, 24 h, basal, primary screen (AID 1089).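 Note: growth of clinical yeast isolate S. cerevisiae YJM 789 seeded 1000 cells per well; test concentration not given here.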 As to conditions: higher = more signal, called active from +8 up or from −8 down.
Assay [13] can be described thus: S. pombe growth modifiers, basal conditions – strain 972, OD600, 24 h, no modulator, primary screen (AID 1090).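 Note: basal condition with compound alone and no growth modifier present; test concentration not given here.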 Conditions: S. pombe 972 growth, higher = more signal, called active from +8 up or from −8 down.
Assay [14] can be described thus: budding yeast growth modifiers under rapamycin – strain BY4716, OD600, 96 h, primary screen (AID 1091). Note: test concentration not given here. Conditions: S. cerevisiae BY4716 + rapamycin, higher = more signal, called active from +8 up or from −8 down.
In assay [15] the target is Torsin-1A-interacting protein 2 (Homo sapiens) (UniProt Q8NFQ8). The assay can be described thus: small molecules binding lysate-expressed LULL1 – cell lysate, human LULL1 lysate, 635/667 nm fluorescence, primary screen (AID 1092).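 Note: probe is lysate of COS7 cells overexpressing human LULL1; score merges per-feature 667 nm fluorescence with signal-to-noise.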 As to conditions: small-molecule microarray, hLULL1 lysate binding, 635 nm fluorescence; higher = more signal.
A short description of assay [16]: optical density change of DRC41 E. coli – strain DRC41, OD650, 24 h, E. coli filamentation project, primary screen (AID 1093).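 Note: MC1000 strain lacking acrAB efflux and sulA so SOS filamentation is blocked; test concentration not given here.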 Conditions: E. coli DRC41 growth, higher = more signal, called active from +8 up or from −8 down.
Assay [17] can be described thus: probe aLefty2 binding to arrayed compounds – biochemical, biotinylated probe, 635/667 nm fluorescence, primary screen (AID 1094).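 Note: score merges spot fluorescence near 667 nm with spot signal-to-noise ratio.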 Conditions: small-molecule microarray, higher = more signal.
Assay [18] has as its system Noggin (protein binding on small-molecule microarray). The assay can be described thus: small molecules binding Noggin protein – biochemical, 635/667 nm fluorescence, primary screen (AID 1095).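 Note: score merges 667 nm feature fluorescence with signal to noise over triplicate slides.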 As to conditions: 635 nm fluorescence, higher = more signal.
Assay [19] deals with Neurogenic locus notch homolog protein 3 (Homo sapiens) (UniProt Q9UM47). In words: small molecules binding NOTCH3 protein – biochemical, 635/667 nm fluorescence, primary screen (AID 1096). As to conditions: small-molecule microarray, 635 nm fluorescence, higher = more signal.
The nature of assay [20]: probe aEGFR binding to arrayed compounds – biochemical, biotinylated probe, 635/667 nm fluorescence, primary screen (AID 1097).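 Note: probe is a biotinylated anti-EGFR antibody binding compounds printed on slides; score combines fluorescence near 667 nm and signal to noise of each spot.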 Conditions: small-molecule microarray, higher = more signal.

Structures are written as SMILES. Values joined by “and” are separate entries in the source; they are usually repeats but may differ in a detail not shown here. Equal values may be shown once. Active and inactive are the calls of the source.

Chain of Pro-neuregulin-1, membrane-bound isoform (Homo sapiens) (Q02297 whole entry, looked up, the tested form may be a part, canonical isoform): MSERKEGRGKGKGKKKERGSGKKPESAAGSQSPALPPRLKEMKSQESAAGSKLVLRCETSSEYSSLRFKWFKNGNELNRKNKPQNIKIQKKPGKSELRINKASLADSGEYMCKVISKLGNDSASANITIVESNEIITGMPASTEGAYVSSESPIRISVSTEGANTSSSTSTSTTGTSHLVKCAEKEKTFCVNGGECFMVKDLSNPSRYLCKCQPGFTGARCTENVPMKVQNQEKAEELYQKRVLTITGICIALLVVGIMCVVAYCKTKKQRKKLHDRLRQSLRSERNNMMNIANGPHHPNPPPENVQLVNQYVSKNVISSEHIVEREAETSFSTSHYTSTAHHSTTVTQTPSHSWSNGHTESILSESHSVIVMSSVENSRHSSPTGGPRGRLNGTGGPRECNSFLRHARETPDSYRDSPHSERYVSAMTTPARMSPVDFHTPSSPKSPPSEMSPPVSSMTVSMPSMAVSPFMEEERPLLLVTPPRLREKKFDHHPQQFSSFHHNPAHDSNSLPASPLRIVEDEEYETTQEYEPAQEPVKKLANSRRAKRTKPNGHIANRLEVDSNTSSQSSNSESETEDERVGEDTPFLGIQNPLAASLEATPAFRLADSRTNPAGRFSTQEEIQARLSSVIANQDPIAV
Chain of Neurogenic locus notch homolog protein 2 (Homo sapiens) (Q04721 whole entry, looked up, canonical isoform): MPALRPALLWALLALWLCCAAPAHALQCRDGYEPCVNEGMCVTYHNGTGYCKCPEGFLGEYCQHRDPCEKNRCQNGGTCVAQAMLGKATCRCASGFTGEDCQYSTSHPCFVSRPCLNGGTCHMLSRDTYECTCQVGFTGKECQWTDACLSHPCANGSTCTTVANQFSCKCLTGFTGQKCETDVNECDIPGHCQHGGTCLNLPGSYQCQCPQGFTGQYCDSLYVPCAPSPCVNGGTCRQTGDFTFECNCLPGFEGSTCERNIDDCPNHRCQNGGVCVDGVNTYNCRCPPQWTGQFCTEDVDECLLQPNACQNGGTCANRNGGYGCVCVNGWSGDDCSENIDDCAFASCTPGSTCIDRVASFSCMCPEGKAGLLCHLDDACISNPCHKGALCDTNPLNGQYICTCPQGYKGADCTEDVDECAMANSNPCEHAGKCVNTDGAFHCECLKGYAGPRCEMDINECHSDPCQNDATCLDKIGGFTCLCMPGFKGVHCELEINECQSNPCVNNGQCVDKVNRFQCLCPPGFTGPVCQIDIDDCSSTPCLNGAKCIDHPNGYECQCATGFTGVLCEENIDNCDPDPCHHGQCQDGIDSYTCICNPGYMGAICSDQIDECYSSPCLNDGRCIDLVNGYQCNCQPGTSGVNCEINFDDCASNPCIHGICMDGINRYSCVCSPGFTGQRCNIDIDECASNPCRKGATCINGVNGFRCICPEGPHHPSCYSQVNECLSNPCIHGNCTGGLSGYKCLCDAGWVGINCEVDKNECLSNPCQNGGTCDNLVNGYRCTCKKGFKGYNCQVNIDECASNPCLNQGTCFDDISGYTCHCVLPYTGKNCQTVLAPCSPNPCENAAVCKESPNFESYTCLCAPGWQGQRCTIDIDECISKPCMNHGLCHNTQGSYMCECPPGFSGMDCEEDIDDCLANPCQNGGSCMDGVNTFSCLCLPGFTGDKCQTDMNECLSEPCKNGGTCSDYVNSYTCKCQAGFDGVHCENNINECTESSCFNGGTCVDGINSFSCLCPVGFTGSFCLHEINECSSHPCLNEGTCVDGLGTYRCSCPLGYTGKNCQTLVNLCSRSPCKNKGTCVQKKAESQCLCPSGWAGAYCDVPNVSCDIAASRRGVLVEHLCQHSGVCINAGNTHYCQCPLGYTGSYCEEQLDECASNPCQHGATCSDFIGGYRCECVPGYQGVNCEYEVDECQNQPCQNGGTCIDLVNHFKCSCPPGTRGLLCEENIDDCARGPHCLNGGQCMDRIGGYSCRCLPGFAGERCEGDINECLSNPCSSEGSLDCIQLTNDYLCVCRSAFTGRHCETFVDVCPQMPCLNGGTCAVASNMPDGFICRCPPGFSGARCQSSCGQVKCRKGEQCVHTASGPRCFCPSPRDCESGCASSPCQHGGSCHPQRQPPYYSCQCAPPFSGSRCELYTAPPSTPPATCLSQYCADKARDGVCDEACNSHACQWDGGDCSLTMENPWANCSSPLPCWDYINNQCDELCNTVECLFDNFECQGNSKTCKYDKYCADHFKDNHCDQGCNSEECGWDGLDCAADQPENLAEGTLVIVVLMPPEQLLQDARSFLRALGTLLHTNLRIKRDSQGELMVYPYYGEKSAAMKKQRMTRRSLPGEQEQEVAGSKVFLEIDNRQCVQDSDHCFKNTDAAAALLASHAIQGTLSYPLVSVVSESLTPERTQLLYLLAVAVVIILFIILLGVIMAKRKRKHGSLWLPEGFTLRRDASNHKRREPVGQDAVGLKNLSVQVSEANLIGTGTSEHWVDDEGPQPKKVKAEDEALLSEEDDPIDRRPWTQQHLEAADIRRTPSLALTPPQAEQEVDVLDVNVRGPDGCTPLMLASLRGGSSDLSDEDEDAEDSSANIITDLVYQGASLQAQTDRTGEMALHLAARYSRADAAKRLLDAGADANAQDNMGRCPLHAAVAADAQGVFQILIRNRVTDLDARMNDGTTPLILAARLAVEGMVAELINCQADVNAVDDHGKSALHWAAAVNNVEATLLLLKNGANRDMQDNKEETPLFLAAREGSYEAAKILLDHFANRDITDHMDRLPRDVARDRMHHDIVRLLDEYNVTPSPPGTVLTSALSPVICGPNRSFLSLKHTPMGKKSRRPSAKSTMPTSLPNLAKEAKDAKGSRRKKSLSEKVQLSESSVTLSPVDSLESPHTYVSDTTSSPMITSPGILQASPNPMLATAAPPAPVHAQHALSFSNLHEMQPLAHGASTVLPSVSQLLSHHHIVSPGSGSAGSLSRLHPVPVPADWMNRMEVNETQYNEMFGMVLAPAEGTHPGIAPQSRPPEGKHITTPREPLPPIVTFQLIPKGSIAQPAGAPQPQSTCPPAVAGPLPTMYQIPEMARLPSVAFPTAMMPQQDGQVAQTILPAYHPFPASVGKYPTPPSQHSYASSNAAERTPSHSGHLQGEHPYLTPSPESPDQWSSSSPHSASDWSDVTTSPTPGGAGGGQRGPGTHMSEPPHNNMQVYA
Chain of Torsin-1A-interacting protein 2 (Homo sapiens) (Q8NFQ8 whole entry, looked up): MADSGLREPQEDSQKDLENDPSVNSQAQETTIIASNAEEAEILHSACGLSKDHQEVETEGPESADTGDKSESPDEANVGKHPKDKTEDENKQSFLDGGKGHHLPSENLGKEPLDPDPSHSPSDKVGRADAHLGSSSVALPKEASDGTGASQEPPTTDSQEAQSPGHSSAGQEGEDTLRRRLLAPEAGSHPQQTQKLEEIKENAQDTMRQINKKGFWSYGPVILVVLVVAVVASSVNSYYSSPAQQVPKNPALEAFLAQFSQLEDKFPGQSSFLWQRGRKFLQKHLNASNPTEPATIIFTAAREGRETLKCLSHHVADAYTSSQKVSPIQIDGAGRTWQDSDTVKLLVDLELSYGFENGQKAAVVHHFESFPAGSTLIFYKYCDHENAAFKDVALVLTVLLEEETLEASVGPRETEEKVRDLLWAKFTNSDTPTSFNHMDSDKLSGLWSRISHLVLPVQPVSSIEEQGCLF

Turning to `COC(=O)CC=C[C@@H](C)[C@@H](CO)NS(=O)(=O)c1ccc(C)cc1`, the composite z-score is -0.659 and -0.717 in [1]; 0.406 and 0.605 in assay [2]; -0.108 and -0.0656 in assay [3]; 0.242 and 0.526 in [4]; 0.157 and 0.444 in assay [5]; -0.386 and -0.0111 in assay [6]. The composite z-score in [7] was 0.081 and 0.253; in [9], 0.544 and 0.35; in assay [10], -0.147 and 0.0505; in [11], -0.0055 and 0.604; in [15] it was 0.0736 and 1.26; in assay [17], -0.37 and -0.0533. Further, the composite z-score in assay [18] was 0.598 and 0.856; in assay [19], -0.15 and 0.745; in assay [20] it was -0.118 and 0.0192. Also, the z-score was 0.862 (inactive) and -1.81 (inactive) in [8]; 0.102 (inactive) and 0.479 (inactive) in [12]; -0.178 (inactive) and -0.491 (inactive) in assay [13]; 0.218 (inactive) and -0.249 (inactive) in assay [14]; -0.0928 (inactive) and 0.0226 (inactive) in assay [16].

As to `COC(=O)[C@@]1(Cc2ccc(F)cc2)[C@H]2c3cc(C(=O)N4CCCC4)n(Cc4c(CO)[nH]cc(C)c4=O)c3C[C@H]2CN1C(=O)c1ccccc1`, the composite z-score in [1] was 1.8 and 0.692; in [2], -0.101 and -1.02; in assay [3] it was 0.775 and -0.0485; in assay [4], 1.22 and 0.774; in assay [5], 1.43 and 1.42; in assay [6] it was 1.92 and 1.21. For the same compound, the composite z-score was 1.31 and 1.1 in [7]; 1.54 and 0.659 in assay [9]; 1.42 and 0.314 in assay [10]; 0.519 and 0.355 in [11]; 3.29 and 3.28 in assay [15]; 1.33 and 0.155 in assay [17]. Further, the composite z-score in [18] was 0.0162 and -0.629; in assay [19], 0.335 and 0.422; in assay [20] it was 0.985 and 0.0594. Further, the z-score in assay [8] is 1.78 (inactive) and -0.112 (inactive); in [12] it was 0.786 (inactive) and 1.14 (inactive); in assay [13] it was 1.36 (inactive) and 1.39 (inactive); in assay [14], 0.925 (inactive) and 1.59 (inactive); in assay [16], -0.633 (inactive) and -0.87 (inactive).

With `C=CCN(C(=O)C1N(CCOCCO)C(=O)C2C(C(=O)O)C3C=CC21O3)c1ccc(OC)cc1` (stereo not given), the composite z-score in assay [1] is 1.11 and 1.65; in assay [2], -1.59 and -1.21; in [3], -0.184 and -0.254; in assay [4] it was -0.719 and -1.97; in [5], -2.35 and -1.84; in assay [6] it was 0.555 and 2.07. The composite z-score in assay [7] was 0.328 and 0.86; in assay [9] it was -0.654 and -0.932; in assay [10], -0.581 and -0.349; in [11], -0.968 and -2.33; in assay [15], -0.408 and 1.86; in [17] it was -0.158 and 0.0873. For the same compound, the composite z-score was -1.79 and -3.14 in assay [18]; -0.59 and -0.715 in assay [19]; -0.348 and -0.276 in assay [20]. Besides, the z-score in assay [8] is -0.408 (inactive) and -0.715 (inactive); in assay [12], -0.248 (inactive) and -0.0945 (inactive); in [13], -0.188 (inactive) and -0.571 (inactive); in [14] it was -0.348 (inactive) and -0.662 (inactive); in assay [16], 0.612 (inactive) and 1.52 (inactive).

In the case of `CO[C@@H]1C=CCC(=O)N2CCC[C@H]2C(=O)OC[C@H](C)C(=O)OC[C@H]1C`, the composite z-score in assay [1] is -0.368; in assay [2], 1.3; in assay [3] it was -0.0676; in assay [4] it was 0.0525; in assay [5], -0.244; in [6], -0.226. Besides, the composite z-score is 1.07 in [7]; 0.191 in [9]; 0.501 in assay [10]; 0.59 in assay [11]; -0.246 in assay [15]; -0.0693 in assay [17]. Also, the composite z-score in [18] was 1.41; in [19], -0.13; in assay [20] it was 0.163. The z-score is 0.0531 (inactive) in assay [8]; 0.741 (inactive) in assay [12]; -0.295 (inactive) in assay [13]; -0.606 (inactive) in [14]; 0.714 (inactive) in [16].

Consider `Cc1ccc(S(=O)(=O)N[C@H]2COC(=O)[C@@H](Cc3ccccc3)NC(=O)[C@@H](C)COC(=O)CC=C[C@@H]2C)cc1`, for which the composite z-score in [1] is -0.547 and -0.267; in [2] it was 0.811 and 0.656; in assay [3], -0.177 and -0.145; in assay [4], 0.0514 and 0.209; in assay [5], -0.311 and 0.0627; in assay [6] it was -0.355 and -0.215. The composite z-score is -0.721 and 0.219 in assay [7]; -0.169 and -0.0364 in assay [9]; -0.429 and -0.0994 in assay [10]; -0.0829 and 1.56 in [11]; -0.872 and 0.969 in assay [15]; -0.212 and -0.0726 in assay [17]. Besides, the composite z-score is 0.3 and 0.541 in assay [18]; -0.587 and 0.629 in assay [19]; -0.0952 and -0.0661 in assay [20]. In addition, the z-score in [8] is 1.23 (inactive) and 1.04 (inactive); in assay [12], -0.248 (inactive) and -0.666 (inactive); in assay [13] it was 0.209 (inactive) and 0.195 (inactive); in assay [14] it was -0.342 (inactive) and -0.348 (inactive); in [16] it was 0.205 (inactive) and 0.134 (inactive).

Consider `CCOC(=O)[C@H](Cc1ccccc1)NC(=O)CCC1CC(OC(=O)NCc2cccc3ccccc23)CC2(CCCC(COC(=O)NCCCN3CCCC3=O)O2)O1` (stereo not given in full), for which the composite z-score in [1] was -0.511; in [2], 0.221; in assay [3], -0.107; in assay [4], 0.122; in [5] it was 1.1; in assay [6], 0.412. For the same compound, the composite z-score in assay [7] was 0.783; in [9], 0.249; in assay [10] it was -0.0994; in assay [11], 1.21; in [15], 2.01; in assay [17], -0.148. Further, the composite z-score is 0.692 in assay [18], 1.01 in assay [19] and -0.0578 in [20]. For the same compound, the z-score in assay [8] is -0.81 (inactive); in assay [12], -1.18 (inactive); in assay [13], 0.134 (inactive); in [14], -0.896 (inactive); in [16] it was -0.288 (inactive).

`C=CCN(C(=O)C(c1cccs1)N(C(=O)/C=C\C(=O)O)c1c(Cl)cccc1CO)c1ccc(OC)cc1` (stereo not given): the composite z-score in assay [1] was 1.98 and 1.01; in assay [2] it was -0.781 and -0.551; in assay [3], -0.228 and -0.0608; in assay [4] it was -1.56 and -0.737; in [5], -1.87 and -1.28; in assay [6], 1.04 and -0.796. Also, the composite z-score was 0.782 and 0.0793 in assay [7]; -1 and -0.362 in assay [9]; -0.164 and -0.229 in assay [10]; -0.517 and -1.02 in [11]; 3.16 and 0.422 in assay [15]; 0.018 and 0.522 in assay [17]. The composite z-score is -3.84 and -2.48 in assay [18]; -1.02 and -1.39 in assay [19]; -0.238 and -0.121 in assay [20]. Further, the z-score in assay [8] is 0.284 (inactive) and 0.649 (inactive); in assay [12] it was -0.521 (inactive) and 0.247 (inactive); in assay [13], -1.88 (inactive) and -0.83 (inactive); in [14], -1.51 (inactive) and -0.982 (inactive); in [16] it was 1.67 (inactive) and -0.311 (inactive).

The values are drawn from PubChem BioAssay.
